This passage reports activation results from PubChem BioAssay AID2796 (The Scripps Research Institute Molecular Screening Center, 2010).

The whole screen tested about 320,000 compounds, of which about 8,000 (2.5%) were called active. Cut-off read from the data, not from the text of the source: active = activation above about 47%; inactive = the rest. The entries come from a sample that favours actives as a whole.

Chain of Aryl hydrocarbon receptor (Homo sapiens) (P35869 whole entry, looked up): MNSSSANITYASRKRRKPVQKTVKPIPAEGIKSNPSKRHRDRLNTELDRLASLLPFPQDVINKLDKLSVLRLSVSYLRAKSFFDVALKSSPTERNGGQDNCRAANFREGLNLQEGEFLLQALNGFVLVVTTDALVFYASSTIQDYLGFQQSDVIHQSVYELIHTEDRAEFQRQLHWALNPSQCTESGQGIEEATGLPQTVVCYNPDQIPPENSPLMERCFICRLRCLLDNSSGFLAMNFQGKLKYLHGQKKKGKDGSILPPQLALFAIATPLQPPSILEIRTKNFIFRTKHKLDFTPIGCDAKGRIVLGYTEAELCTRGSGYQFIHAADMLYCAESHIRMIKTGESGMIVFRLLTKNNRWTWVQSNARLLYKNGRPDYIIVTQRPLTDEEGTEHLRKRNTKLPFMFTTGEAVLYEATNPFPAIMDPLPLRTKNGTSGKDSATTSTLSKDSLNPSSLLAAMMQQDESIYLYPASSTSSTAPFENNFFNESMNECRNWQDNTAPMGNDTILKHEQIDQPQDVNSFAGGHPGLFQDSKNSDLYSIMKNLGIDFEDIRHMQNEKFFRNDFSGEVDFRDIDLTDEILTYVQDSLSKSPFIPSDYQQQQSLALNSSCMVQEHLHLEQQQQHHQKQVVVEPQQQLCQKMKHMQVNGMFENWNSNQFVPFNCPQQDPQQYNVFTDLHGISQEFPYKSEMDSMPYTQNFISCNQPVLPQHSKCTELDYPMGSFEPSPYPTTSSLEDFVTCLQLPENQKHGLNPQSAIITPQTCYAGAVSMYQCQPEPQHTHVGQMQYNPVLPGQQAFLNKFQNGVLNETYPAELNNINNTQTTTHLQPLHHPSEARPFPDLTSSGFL

This assay has as its target Aryl hydrocarbon receptor (Homo sapiens) (UniProt P35869). The experiment in a line: AHR activators, primary screen, cell-based, luminescence, luciferase reporter, human (AID 2796).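 Note: 0% = vehicle wells and 100% = reference agonist.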 Conditions: AHR-responsive luciferase reporter cells, at 5 µM, active compounds read high. In general terms: In a reporter assay the amount or activity of a reporter protein is the signal.
For the compound `CCOC(=O)Cc1ncccc1C(=O)Nc1ccc(OC(F)(F)F)cc1`, the activation was 78.1% (active).
Turning to `Cc1ccc(-c2csc(-c3c[nH]c4ccccc34)n2)cc1`, the activation was 74.3% (active).
As for `COc1ccccc1NC(=O)Nc1nc(CC(=O)Nc2ccccc2F)cs1`, the figure is 25% (inactive).
As for `C=CCn1c(=NC(=O)c2ccc(S(=O)(=O)N3CCCC3)cc2)sc2cc(NC(C)=O)ccc21`, the figure is 1.47% (inactive); as for `COc1cccc(C(=O)Nc2cccnc2)c1OC`, 19.2% (inactive); as for `COc1ccc(C(=O)N(C)CC(O)c2ccccc2)cc1OC1CCN(C(C)=O)CC1` (stereo unspecified), 2.56% (inactive).
Consider `CSc1ccccc1-c1nnc(-c2ccc(Cl)cc2)o1`, for which the activation is 52.9% (active).
As for `Cc1ccc(C(=O)Nc2ccc3c(c2)OCO3)cc1S(=O)(=O)N1CCCCC1`, the figure is 38.4% (inactive).
To `CC(Sc1sc(=S)sc1SC(C)C(=O)O)C(=O)O` (stereo unspecified) belongs 4.16% (inactive); to `O=C(Nc1ccccc1)Nc1nc2ccccc2s1`, 74.5% (active).
On to `N#Cc1nc(-c2cccc3ccccc23)oc1N`, for which the activation was -2.82% (inactive).
In the case of `C/C(CC1CC(C)(C)OC1=O)=N/Nc1nc(-c2ccccc2)cs1` (stereo unspecified), the activation is 124% (active).
As for `COc1ccc(NC(=O)COC(=O)c2n[nH]c3ccccc23)c(OC)c1`, the figure is 23.3% (inactive); as for `CC(C)CNC(=O)COC(=O)c1ccccc1OCC(=O)Nc1ccc(Br)cc1`, -3.8% (inactive); as for `O=C(COC(=O)C1CCCO1)Nc1nc(-c2ccc(F)cc2)cs1` (stereo unspecified), -1.85% (inactive).
As for `O=C1COc2ccc(C(=O)COC(=O)c3ccccc3Cl)cc2N1`, the figure is -0.97% (inactive); as for `O=C(CCC(=O)NNc1nc2ccccc2c2nc(-c3ccccc3)nn12)NCCCN1CCCC1=O`, 55.5% (active).
As for `O=C(NC1CC1)C(Cc1ccccc1)NS(=O)(=O)c1ccccc1F` (stereo unspecified), the activation was 3.6% (inactive).
Consider `Nc1ccc(-c2nnc(-c3ccccc3)o2)cc1`, for which the activation was 3.02% (inactive).
As for `CCOC(=O)C1(Cc2ccccc2C)CCCN(C(=O)c2ccc(COC)o2)C1` (stereo unspecified), the figure is 20.8% (inactive); as for `COC(=O)CN1C(=O)C(O)=C(C(C)=O)C1c1ccc([N+](=O)[O-])cc1` (stereo unspecified), 0.71% (inactive); as for `CCC(C)NC(=O)C1c2ccccc2C(=O)N1Cc1ccccc1` (stereo unspecified), 0.97% (inactive).
As for `COc1ccccc1N(C)S(=O)(=O)c1ccc(Cl)c(C(=O)Nc2ccncc2)c1`, the figure is 17.1% (inactive); as for `Fc1ccccc1OCCSc1nc2ccccc2o1`, -9.22% (inactive).
To `CCOC(=O)c1cc(NC(=O)c2ccc(Cl)cc2)c(=O)oc1-c1ccccc1` belongs -1.16% (inactive); to `COc1ccc(C)cc1NC(=O)c1ccc(-c2ccc(C(C)=O)cc2)o1`, 40.5% (inactive).
`O=C(Cc1ccc(F)cc1)N/N=C/c1ccc2c(c1)OCO2`: the activation was 42% (inactive).
`CCCCc1ccc(NC(=O)NCc2cccnc2)cc1`: the activation was 7.22% (inactive).
As for `O=C(N/N=C/c1c(Cl)[nH]c2ccccc12)c1sc2ccccc2c1Cl`, the figure is 74.3% (active).
To `Cc1ccc(-c2nc3ccccc3[nH]2)cc1N` belongs 47.4% (active).
As for `O=C(CSc1nn(-c2ccc(F)cc2)c(=S)s1)NC1CCS(=O)(=O)C1` (stereo unspecified), the figure is 3.28% (inactive); as for `O=S(=O)(NCC1CCCO1)c1cnc(Cl)c(Cl)c1` (stereo unspecified), -2.6% (inactive).
`Cc1cc(N/N=C\c2ccc(Br)cc2)nc(-n2nc(C)cc2C)n1`: the activation is 27.3% (inactive).
For `COC(=O)c1ccccc1NC(=O)CSc1ccccn1`, the activation is 0.37% (inactive).
Consider `COc1ccc(N(Cc2ccc(N(C)C)cc2)C(=O)c2ccc(S(C)(=O)=O)cc2)cc1`, for which the activation was -2.92% (inactive).
Take `CN(C)NC(=O)c1csnc1-c1c(Cl)cccc1Cl`: the activation is 1.27% (inactive).
As for `COc1cc(C(=O)NCc2nnc(SCC(=O)Nc3nc4ccc(C)cc4s3)o2)cc(OC)c1OC`, the figure is -5.66% (inactive); as for `O=C(CN1C(=O)NC(Cc2c[nH]c3ccccc23)C1=O)Nc1ccccc1C(F)(F)F` (stereo unspecified), -0.64% (inactive).
As for `CCn1ccnc1CN(C)Cc1nc(-c2ccc3c(c2)OCO3)no1`, the figure is 86.7% (active); as for `CC1CC(=O)Nc2ccccc2N1C(=O)COc1ccc2cc(Br)ccc2c1` (stereo unspecified), 2.14% (inactive).
For the compound `Cc1ccc(OCc2n[nH]c(=S)n2-c2ccccc2)cc1`, the activation was 2.23% (inactive).
For `CC1(C)C(C=C(Cl)Cl)C1C(=O)NC(O)C(=O)c1ccccc1` (stereo unspecified), the activation was -1.26% (inactive).
To `C=CCn1c(=NC(=O)c2cccs2)sc2cc(NC(C)=O)ccc21` belongs 118% (active).
To `CCN(CC(=O)Nc1ccc2c(c1)OCO2)S(=O)(=O)c1ccccc1` belongs 28.8% (inactive).
With `COc1ccc(C2Nc3ccccc3C(=O)N2c2ccc(Cl)cc2)cc1Cn1cc([N+](=O)[O-])cn1` (stereo unspecified), the activation is 57.9% (active).
To `CNC(=O)c1c(NC(NC(=O)c2ccco2)C(=O)c2ccc(Cl)cc2)sc2c1CCCC2` (stereo unspecified) belongs 1.8% (inactive); to `COc1ccc(C(=O)Nc2ccccc2C(=O)N/N=C/c2ccc(O)c(OC)c2)cc1`, 8.36% (inactive); to `CC(C)C(C(=O)NCc1ccco1)N(CC1CCCO1)C(=O)CNS(=O)(=O)c1ccc(F)cc1` (stereo unspecified), -0.85% (inactive).
On to `CC(C)OC(=O)Cn1nc(C(F)(F)F)c2c1CCCC2`, for which the activation is -2.63% (inactive).
As for `O=C(c1ccc(Cl)cc1)n1cnc2ccccc21`, the figure is -0.68% (inactive).
To `CCNC(=O)c1sccc1-n1cccc1` belongs 0.75% (inactive).
For `Brc1ccc(-c2csc(N/N=C/c3ccc4c(c3)OCO4)n2)cc1`, the activation was 58% (active).
As for `CC1=NNC(=O)C1CC(=O)N/N=C/c1ccncc1` (stereo unspecified), the figure is -0.52% (inactive); as for `CCc1ccc(N(C(=O)c2csnn2)C(C(=O)NC2CCCCC2)c2ccncc2)cc1` (stereo unspecified), 3.1% (inactive).
As for `CC(=O)NC(=S)Nc1ccc(NC(=O)c2cccnc2)cc1`, the activation was 0.34% (inactive).
In the case of `COc1cccc(C(=O)Nc2nc3ccc(S(C)(=O)=O)cc3s2)c1`, the activation is 7.38% (inactive).
To `CC(C)(C)c1ccc(C(=O)NCc2ccco2)cc1` belongs 9.26% (inactive); to `O=C(NC1CCCC1)C1CCN(C(=O)Nc2cccc(Cl)c2)CC1`, 0.72% (inactive).
Regarding `CC12CCC(C(=O)N3CCN(c4ncccn4)CC3)(c3nc4ccccc4nc31)C2(C)C` (stereo unspecified), the activation is 16.9% (inactive).
As for `CC(C)CNC(=S)Nc1ccc(F)cc1`, the figure is -0.24% (inactive); as for `COC(=O)c1[nH]c2ccc(Br)cc2c1NC(=O)Oc1ccccc1`, 48.5% (active); as for `CCOC(=O)C1CCN(C(=O)COc2cccc3ccccc23)CC1`, 6.85% (inactive).
As for `Cc1ccc(S(=O)(=O)N(CC(=O)Nc2cccc([N+](=O)[O-])c2)Cc2ccc(Cl)cc2)cc1`, the figure is 6.55% (inactive).
To `CC1CCN(Cc2nc(-c3ccc(Cl)cc3)no2)CC1` belongs -0.15% (inactive); to `O=C1/C(=C/c2ccc3c(c2)OCO3)Oc2cc(OCC(=O)N3CC(O)C[C@H]3C(=O)O)ccc21` (stereo partly specified), 0.62% (inactive).
With `C/C(=N\Nc1ncc(Cl)cc1Cl)c1ccc(S(=O)(=O)NCc2ccco2)cc1`, the activation was 29.9% (inactive).
As to `Cc1ccc2nc(SCc3cn4c(C)cc(C)nc4n3)[nH]c2c1`, the activation is 62.1% (active).
In the case of `O=C(COC(=O)c1cc(=O)[nH]c2ccccc12)Nc1nc(-c2cccc(Br)c2)cs1`, the activation is 5% (inactive).
As for `O=C(N/N=C\c1cccc(Br)c1)c1ccccc1-n1cccc1`, the figure is 64.9% (active); as for `CCCCn1nc(C(=O)Nc2ccc(S(=O)(=O)Nc3ncccn3)cc2)c2ccccc2c1=O`, 2.56% (inactive); as for `CCCCn1nc(C(=O)Nc2cccc(C(=O)NC3CC3)c2)c2ccccc2c1=O`, -0.03% (inactive).
Take `Clc1ccc(Cl)c(Oc2ccc(Oc3nc(Cl)ccc3Cl)cc2)n1`: the activation is -1.7% (inactive).
To `CCOc1ccc(/C=C(/NC(=O)c2ccccc2)C(=O)NCCC(=O)O)cc1` belongs 3.46% (inactive); to `Cc1ccc(SC(CC(=O)c2ccc(C(C)(C)C)cc2)C(=O)O)cc1` (stereo unspecified), -1.16% (inactive); to `NC(=O)C1=C[C@H](c2csc3ccccc23)C[C@H](OCc2ccc(CO)cc2)O1`, 0.39% (inactive).
On to `Cc1ccccc1Nc1nc(-c2cccnc2)cs1`, for which the activation was 2.23% (inactive).
To `CC(C)(C)C(=O)NCCCNc1ccc([N+](=O)[O-])cc1` belongs 2.34% (inactive).
To `COc1cccc(-n2c(=S)[nH]c3c(oc4ccccc43)c2=O)c1` belongs 64.8% (active); to `Cc1cc(Nc2ccc(Cl)cc2)nc(N2CCOCC2)n1`, 69.5% (active); to `Fc1ccc(-c2csc(-c3ccc(C4SCCS4)cc3)n2)cc1F`, 27.6% (inactive).
For the compound `N#CCSc1nc2ccc(N3CCOCC3)cc2c(=O)n1CCc1ccccc1`, the activation is 1.4% (inactive).
As for `CC(NC(=O)CN1CCN(Cc2ccc(Cl)cc2)C1=O)c1ccc2c(c1)OCCO2` (stereo unspecified), the figure is 0.39% (inactive); as for `COc1cc(C)nc(N2CCCC(C(=O)NCC(C)C)C2)n1` (stereo unspecified), 5.81% (inactive); as for `CCCCn1c(N)c(N(Cc2ccccc2OC)C(=O)COc2cc(C)ccc2Cl)c(=O)[nH]c1=O`, 4.71% (inactive).
On to `Nc1nonc1-n1nnc(C(=O)N/N=C/c2c[nH]c3ccccc23)c1-c1ccccc1`, for which the activation is 15.2% (inactive).
As for `Cc1nnc(NC(=O)/C=C/c2ccco2)s1`, the figure is 120% (active).
For `COc1ccc2c(Cl)c(C(=O)NCc3ccco3)sc2c1`, the activation was -3% (inactive).
To `COc1ccccc1CN1CC(C(=O)NCCc2cn[nH]c2)CCC1=O` (stereo unspecified) belongs 2.31% (inactive); to `Cc1occc(=O)c1OCc1c(Cl)cccc1Cl`, 2.86% (inactive); to `C=CCC1(C(=O)N(C)Cc2ccccc2)CCN(C(=O)OC(C)(C)C)CC1`, 5% (inactive).
To `COc1c(O)cccc1-c1nnn(CCC(=O)OCC(=O)c2ccccc2)n1` belongs 1.67% (inactive); to `COc1cc2ccccc2cc1C(=O)Nc1ccc(N2CCOCC2)cc1`, 95.9% (active).
As for `Cc1ccc2occ(/C=N/NC(=O)c3ccccc3C)c(=O)c2c1`, the figure is 6.34% (inactive).
Take `O=C(NCc1ccc2c(c1)OCO2)c1cc([N+](=O)[O-])ccc1N1CCOCC1`: the activation is -0.76% (inactive).
To `CCOC(=O)C1CCN(c2ncnc3c2c(-c2ccccc2)cn3-c2ccc(C)cc2)CC1` belongs -0.73% (inactive); to `CCSc1ccccc1C(=O)Nc1ccc2c(c1)OCO2`, 80.8% (active); to `CCCc1c(C(=O)O)cnn1-c1ccc(Cl)cc1`, -2.51% (inactive).
As for `CCOc1ccc2[nH]c(C(=O)N/N=C/c3cccc(OC)c3OC)cc2c1`, the figure is 33% (inactive); as for `COc1ccccc1Cn1c(C)nnc1-c1cnn(C)c1N`, 4.53% (inactive).
To `O=C(CC12CC3CC(CC(C3)C1)C2)Nc1ccc2c(c1)COC2=O` belongs 0.6% (inactive); to `CCn1c(=N)n(CC(=O)c2cccc(OC)c2)c2ccccc21`, 50.3% (active).
